# Rab9 promoter act = activates the Rab9 promoter; Huh7 Rab9 promoter-luciferase reporter, luminescence, 24 h; Potency, µM (top dose mostly 9.22 µM), for inactives: at the highest dose activation, negative = inhibition, hits mostly activators; 320,000 tested, 2.8% active; AID 485297; also: % of control where 0% means no effect; nearly all actives have a fitted effect of over 60% in size
#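 Quantitative HTS format; Huh7 Rab9-luciferase reporter cells (1500/well) receive compound 2 h post-plating, incubate 24 h at 37 °C, then get luciferase reagent for 10 min before luminescence reading.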
# FLuc counter = counter-screen for miR-21 project: firefly luciferase inhibitors or activators. purified FLuc, Km substrates, luminescence inhibition. 360,000 tested, 6.9% active. Potency, µM (top dose mostly 57.5 µM), for inactives: at the top dose activity change, negative = inhibition, hits mostly inhibitors;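 also: plate controls were vehicle for no effect and reference inhibitor for full effect; nearly all actives have a fitted effect of over 55% in size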
# Target sequence (P08659 whole entry, looked up): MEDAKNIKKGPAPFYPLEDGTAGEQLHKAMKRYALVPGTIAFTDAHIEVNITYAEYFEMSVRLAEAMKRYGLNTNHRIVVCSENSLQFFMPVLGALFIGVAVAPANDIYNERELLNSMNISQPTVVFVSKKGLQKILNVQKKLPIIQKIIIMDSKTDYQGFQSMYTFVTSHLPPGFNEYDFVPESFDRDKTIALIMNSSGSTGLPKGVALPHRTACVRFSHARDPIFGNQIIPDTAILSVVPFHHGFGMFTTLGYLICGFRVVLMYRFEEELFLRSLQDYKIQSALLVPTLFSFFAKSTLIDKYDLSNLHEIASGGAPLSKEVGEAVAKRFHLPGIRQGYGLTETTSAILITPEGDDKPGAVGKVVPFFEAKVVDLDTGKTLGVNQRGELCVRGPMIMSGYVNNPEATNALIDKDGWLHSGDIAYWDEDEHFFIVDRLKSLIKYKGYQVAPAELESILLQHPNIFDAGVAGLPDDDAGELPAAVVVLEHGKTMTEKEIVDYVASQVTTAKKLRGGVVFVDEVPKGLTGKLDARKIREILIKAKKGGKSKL
#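 Purified P. pyralis luciferase, 10 nM final, with Km-level 10 uM D-luciferin and 10 uM ATP in 50 mM Tris acetate pH 7.5, 10 mM Mg acetate, 0.01% Tween-20, 0.05% BSA; 6-point qHTS titration about 60 µM downward; luminescence read.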
# ELG1 genotoxic = genotoxicity induction in ELG1-luciferase HEK293T cells; AID 504466; Potency, µM (titrated, usually from 46 µM), for the others: at the top dose activity change, positive = activation, actives largely listed as activators; 330,000 tested, 1.3% active; HEK293T ELG1-luciferase reporter, luminescence, 16 h; also: % of control where 0% means no effect; nearly all actives have a fitted effect of over 60% in size
#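 DMSO vehicle served as control against compound-treated ELG1-luciferase HEK293T cells; exposure lasted 16 hr at 37 °C and 5% CO2, followed by ONE-Glo luminescence detection after 30 min.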
# ELG1 repair inh = ELG1-dependent DNA repair inhibition. Potency, µM (highest dose often 46.1 µM), without a hit: at the highest dose activity change, negative = inhibition, hits mostly inhibitors. 330,000 tested, 2.3% active. HEK293T ELG1-luciferase reporter, luminescence, 16 h; DNA damage induced by 5-fluorouridine; also: % is scaled to controls: 0 for no effect and ±100 for the full control effect; nearly all actives have a fitted effect of over 55% in size
#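 Reporter activity after DNA damage by 5-fluorouridine is monitored. Compound-treated cells incubate 16 hr at 37 °C, then ONE-Glo is added for 30 min before luminescence reading.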
# SMN2 splice up = increases expression of the SMN2 splice variant. Potency, µM (doses to about 46.1 µM), inactives show at the highest dose activity change, positive = activation, usual class: activators. 210,000 tested, 2.8% active. HEK293 SMN2-luciferase splicing reporter, luminescence, 30-36 h. AID 1458; also: % of control where 0% means no effect; nearly all actives have a fitted effect of over 55% in size
#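 HEK293 cells carry an SMN2 […]–luciferase reporter in which exon 7 inclusion puts luciferase in frame. Cells were plated 10-12 h before compound addition, then incubated 30-36 h at 37C. ONE-Glo luminescence was read; sodium butyrate at 4.5 mM final served as control.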
# NPC1 promoter act = NPC1 promoter activation; Huh7 NPC1 promoter luciferase reporter, 24 h; Potency, µM (highest dose often 9.22 µM), for inactives: at the highest dose activation, most hits filed as activators; 320,000 tested, 2.4% active; also: % of control where 0% means no effect; nearly all actives have a fitted effect of over 60% in size
#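 Stably transfected Huh7 (NPC1 promoter→luciferase), 1500 cells/well in Opti-MEM + 10% FBS, 2 h settle, then compound 24 h at 37 °C. Luminescence after 10 min with Amplite reagent.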
# An asterisk follows results filed as active; ? = inconclusive; . = no result shown; [ ] = another dose, or the depositor's remark. Hits are enriched below; roughly 9.2% of the tested compounds scored in any of these assays. Calls follow the shape of the dose curve; as a rule, active = well fitted curve in the direction sought with a large enough effect; inconclusive = small, poorly fitted or top-dose-only effect, or another doubt; inactive = no such curve, though single readings can be large; an effect the other way counts as inactive or inconclusive. Potency is read from the fitted curve at half-maximal effect.
SMILES,Rab9 promoter act,FLuc counter,ELG1 genotoxic,ELG1 repair inh,SMN2 splice up,NPC1 promoter act
CCCCc1c(C)nc2ccc(Br)cc2c1SCCC#N,-1%,0%,-15%,18µM*,-29%,-2%
CCOc1ccc(NC(=O)/C(C#N)=C\c2ccc(-c3ccc(Cl)cc3)o2)cc1,.,-7%,.,.,-3%,.
CC1CCCCC12NC(=O)N(CC(=O)Nc1ccc(OC(F)F)cc1)C2=O (centres undefined),.,.,-1%,12%,.,.
Cc1ccc(NC(=O)CSc2nnc(NC(=O)c3ccc(S(=O)(=O)N4CCOCC4)cc3)s2)cc1,19%,2.7µM*,12%,?,?,4%
O=C(NNC1CC(=O)N(c2ccccc2)C1=O)c1ccc(COc2ccccc2Cl)o1 (centres undefined),2%,17µM*,2%,5%,5%,0%
CC1SCC(=NOCc2ccccc2)CS1 (centres undefined),?,19µM*,?,?,.,?
COc1ccccc1C(=O)Nc1cc2c(cc1C(=O)O)OCCCO2,-3%,-14%,4%,18%,.,-3%
Cn1c(CNc2ccccc2)nc2ccccc21,3.2µM*,19µM*,?,?,18µM*,4µM*
COc1ccc(-c2nc(NC(C)=O)sc2-c2ccc(OC)cc2)cc1,0%,0%,8%,?,-1%,2%
CCOc1cc(C(=O)Nc2ccc(-c3nc4ccccc4s3)cc2Cl)cc(OCC)c1OCC,.,13µM*,.,.,.,.
O=C1C(Nc2ccc(O)cc2)=C/C(=N/S(=O)(=O)c2cccs2)c2ccccc21,-43%,?,-22%,6.5µM*,-100%,-44%
C=CCc1c(C)nc2c(OC)cccc2c1Cl,1%,13µM*,-1%,?,.,1%
Cc1ccc(-n2nnc(-c3cc4ccccc4nc3Cl)n2)cc1,4.5µM*,6µM*,?,?,.,?
O=C(COC(=O)COc1ccccc1F)Nc1ccc(Cl)cn1,-2%,-8%,-2%,10%,.,-2%
O=c1c2ccccc2oc2cc(NCCCn3ccnc3)ccc12,0.71µM*,2.4µM*,?,?,.,1.1µM*
Cc1nc(N2CCN(S(=O)(=O)c3ccccc3C#N)CC2)c2c(-c3ccccc3)csc2n1,-3%,-1%,-15%,12µM*,.,-9%
CCC(=O)Nc1ccc(-c2nnc(-c3ccccc3)o2)cc1,0.32µM*,0.95µM*,?,?,.,0.32µM*
COc1ccc(NC(=O)CSc2nnc(NC(=O)NC3CCCCC3)s2)cc1OC,.,2.4µM*,.,.,.,.
COc1ccc(C2CCCN2C(=O)Nc2ccc(C)c(C)c2)cc1OC (centres undefined),3%,?,4%,?,-6%,3%
COc1ccc([N+](=O)[O-])cc1NCC(=O)Nc1cccc(S(=O)(=O)N2CCCC2)c1,0%,5%,-4%,?,.,-1%
Oc1c(C=NCc2ccncc2)sc2ccccc12,2%,?,?,-4%,?,13%
O=C(NC(=S)Nc1ccccc1)c1ccc(-c2ccccc2)cc1,?,-11%,7%,?,-1%[1.84 µM],?
Nc1ccc2nc(C(F)(F)F)[nH]c2c1,1%,-2%,1%,5%,-2%,-2%
O=C1CCCC(O)=C1N=Nc1ccc(C(=O)O)cc1,2%,-2%,-4%,-2%,.,0%
COc1ccc(/C=C2\SC(=S)N(CCC(=O)N3CCOCC3)C2=O)cc1,-15%,?,-1%,1%,.,-1%
Cc1cc(C)n2nc(-c3ccccc3)cc2n1,3.2µM*,7.6µM*,?,?,.,?
